Source: PubChem BioAssay AID1038 (National Center for Advancing Translational Sciences (NCATS), 2008)
Inconclusive results are not listed. The source made the active and inactive calls. Calls follow the shape of the full dose curve.

Test: Normal 1 Cell Viability Secondary Assay for qHTS Assay for Epigenetic Modulators
Conditions: Normal 1 bronchial epithelial viability, MTS, 4 d
Source text: NIH Molecular Libraries Screening Centers Network [MLSCN] NIH Chemical Genomics Center [NCGC] MLSCN Grant: 1 X01 MH079860-01 Assay Provider: Elisabeth D. Martinez, University of Texas SW Medical Center NCGC Assay Overview: This secondary assay characterizes selected actives identified in the qHTS of the Locus Derepression (LDR) assay (PubChem AID 597). The LDR assay detects the derepression of a GFP reporter that is stably integrated in a region of the genome of murine c127i mammary cells that is presumably silenced. Compounds that cause derepression of the locus to express GFP are identified by enumerating GFP positive cells using a laser-scanning microplate cytometer. Selected LDR actives were assayed for killing of Normal 1, a patient-derived normal bronchial epithelial line matched to NSCLC 1, a nonsmall cell lung carcinoma line from the same patient. The Normal 1 line assays the cytoxicity of test compounds on normal lung cells. Normal 1 cell viability was measured using Cell Titer 96 AQueous One (Promega), an assay which detects the ability of metabolically active cells to reduce a tetrazolium salt substrate (MTS), into a soluble formazan product that can be measured by colorimetry.
NCGC Assay Protocol Summary Normal 1 cells were plated in 96-well flat bottom tissue culture dishes (Corning) and grown overnight at 37 C and 5% CO2, then treated with compounds, incubated 4 days, and assayed for viability using the Cell Titer 96 AQueous One kit (Promega) according to the manufacturer's protocol. Absorbance at 490 nm and 650 nm (reference) was measured by a Spectra Max (Molecular Devices). Data were normalized to the untreated control (100% viability). Each cell line was tested in one or two independent assays, each containing 4 or 8 replicates. For further details, see R.L. Johnson, W. Huang, A. Jadhav, C.P. Austin, J. Inglese, E.D. Martinez, A Quantitative High-Throughput Screen Identifies Potential Epigenetic Modulators of Gene Expression, Analytical Biochemistry (2007), doi: 10.1016/j.ab.2007.12.028

Compound | Potency | outcome
CC(C)C(=O)NC(c1ccco1)c1cc([N+](=O)[O-])c2cccnc2c1O (configuration not stated) | 800 nM (active) | –
O=C(CSc1cccc2cccnc12)NCc1ccccc1 | – | inactive
CC(/C=C/C(=O)NO)=C\[C@@H](C)C(=O)c1ccc(N(C)C)cc1 | 200 nM (active) | –
CC(C)C(=O)NC(c1ccco1)c1ccc2cccnc2c1O (configuration not stated) | 9000 nM (active) | –
CN1C(=S)SC(c2ccccc2)N(C)C1c1ccccc1 (configuration not stated) | – | inactive
CC(C)C(=O)NC(c1ccc(N(C)C)cc1)c1ccc2cccnc2c1O (configuration not stated) | 6000 nM (active) | –
O=Nc1ccc(O)c2ncccc12 | 3000 nM (active) | –
